Active and inactive are the calls of the source.
Legend:
[1] = tested on: Plasmodium falciparum Sir2 (PF13_0152, Sir2A); test: pfSir2 binders on small-molecule microarrays, primary screen, biochemical, small-molecule microarray, 635 nm fluorescence (AID 1098); settings: small-molecule microarray binding, fluorescence 635 nm; higher = more signal;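 note: score merges spot fluorescence intensity with its signal-to-noise ratio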
[2] = small-molecule microarray binders of probe aDKK1, primary screen, biochemical, biotinylated probe, 635/667 nm fluorescence (AID 1099); settings: higher = more signal; small-molecule microarray, probe aDKK1, fluorescence unless noted;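 note: score merges 667nm spot fluorescence with signal to noise across triplicate slides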
[3] = small-molecule microarray binders of probe aCHRDL2, primary screen, biochemical, biotinylated probe, 635/667 nm fluorescence (AID 1100); settings: higher = more signal; small-molecule microarray, probe aCHRDL2, fluorescence unless noted
[4] = splicing luciferase reporter signal modulators, primary screen, spliceosome inhibition project, cell-based, HEK293, splice +/- reporter (AID 1101); settings: luminescence, 24 h; higher = more signal, called active from +8 up or from −8 down unless noted;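 note: HEK293 cells carrying a splicing-competent luciferase reporter gene; test concentration not given here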
[5] = target: Fibroblast growth factor 10 (Homo sapiens) (UniProt O15520); test: FGF10 binders on small-molecule microarrays, primary screen, biochemical, small-molecule microarray, 635 nm fluorescence (AID 1102); settings: FGF10 binding, fluorescence 635 nm, higher = more signal
[6] = tested on: glycogen synthase kinase-3 (GSK3A per assay name; protocol says GSK3B); test: GSK3 binders on small-molecule microarrays, primary screen, biochemical, small-molecule microarray, 635 nm fluorescence, GSK3A (AID 1103); settings: small-molecule microarray binding, fluorescence 635 nm; higher = more signal; note: the record names both GSK3A and GSK3B
[7] = target: Epidermal growth factor receptor (Homo sapiens) (UniProt P00533); test: EGFR binders on small-molecule microarrays, primary screen, biochemical, small-molecule microarray, 635 nm fluorescence (AID 1104); settings: EGFR binding, higher = more signal;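 note: score merges 667 nm emission intensity with spot signal to noise over triplicate slides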
[8] = target: Follistatin-related protein 3 (Homo sapiens) (UniProt O95633); test: FSTL3 binders on small-molecule microarrays, primary screen, biochemical, small-molecule microarray, 635 nm fluorescence (AID 1105); settings: FSTL3 binding, higher = more signal;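 note: score merges emission near 667 nm and signal to noise per printed spot across three slides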
[9] = target: Dickkopf-related protein 1 (Homo sapiens) (UniProt O94907); test: DKK1 binders on small-molecule microarrays, primary screen, biochemical, small-molecule microarray, 635 nm fluorescence scan (AID 1106); settings: DKK1 binding, higher = more signal;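 note: score merges emission near 667 nm with signal to noise over three replicate slides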
[10] = tested on: Inhibin beta A chain (activin A); test: INHBA (activin A) binders on microarrays, primary screen, biochemical, small-molecule microarray, 635 nm fluorescence scan (AID 1107); settings: small-molecule microarray binding, higher = more signal;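 note: mouse activin A protein probed at 4.33 µg/mL on printed slides; score merges bound-protein fluorescence near 667 nm with spot signal-to-noise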
[11] = tested on: Human papillomavirus type 1a protein E7 (residues 44-93); test: HPV1a E7 fragment binders on microarrays, primary screen, biochemical, small-molecule microarray, residues 44-93, 635 nm fluorescence (AID 1108); settings: small-molecule microarray binding, fluorescence 635 nm; higher = more signal;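 note: E7 fragment applied at 1 µg/mL in TBST for 1 h at 4 C; score combines spot fluorescence with its signal to noise ratio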
[12] = modulators of HCV replicon luciferase signal, primary screen, HCV replication inhibitor project, Huh7 cells, luciferase reporter (AID 1109); settings: 48 h, higher = more signal;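 note: huh7 hepatoma cells harbouring a luciferase neomycin HCV replicon reporter; luciferase luminescence as measure of HCV replicon replication; test concentration not given here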
[13] = target: Left-right determination factor 2 (Homo sapiens) (UniProt O00292); test: LEFTY2 binders on small-molecule microarrays, primary screen, biochemical, small-molecule microarray, 635 nm fluorescence scan (AID 1110); settings: LEFTY2 binding, higher = more signal
[14] = target: Calmodulin-1 (Homo sapiens) (UniProt P0DP23); test: CALM1 binders on microarrays, EGTA buffer, profiling panel, biochemical, small-molecule microarray, Cy5-labelled CALM1 (AID 1111); settings: Cy5-CALM1 binding fluorescence, higher = more signal;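 note: labelled calmodulin applied in Tris saline Tween buffer holding calcium plus EGTA and DTT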
[15] = target: Calmodulin-1 (Homo sapiens) (UniProt P0DP23); test: calcium-bound CALM1 binders on microarrays, profiling panel, artefact control for SMM control-protein annotation, biochemical, small-molecule microarray, Cy5-labelled CALM1, plus calcium (AID 1112); settings: Cy5-CALM1 binding fluorescence, higher = more signal;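 note: score merges spot fluorescence with signal to noise from triplicate slides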
[16] = small-molecule microarray binders of probe aWnt5a, primary screen, biochemical, biotinylated probe, 635/667 nm fluorescence (AID 1113); settings: higher = more signal; small-molecule microarray, probe aWnt5a, fluorescence unless noted;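 note: score merges 667 nm fluorescence intensity with signal-to-noise per printed feature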
[17] = small-molecule microarray binders of probe aShh, primary screen, biochemical, biotinylated probe, 635/667 nm fluorescence (AID 1114); settings: higher = more signal; small-molecule microarray, probe aShh, fluorescence unless noted;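 note: probe is biotin-labelled aShh protein from a stem cell growth factor screen; measures binding of labelled protein to compounds printed on the slide; score merges feature fluorescence at 667 nm with signal-to-noise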
[18] = small-molecule microarray binders of probe aNog, primary screen, biochemical, biotinylated probe, 635/667 nm fluorescence (AID 1115); settings: higher = more signal; small-molecule microarray, probe aNog, fluorescence unless noted;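 note: probe is biotinylated aNog protein used at 0.15 µg/mL for 1 h at 4 C; z-score combines 667 nm fluorescence of each spot with its signal to noise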
[19] = target: Torsin-1A-interacting protein 1 (Homo sapiens) (UniProt Q5JTV8); test: LAP1 binders from COS7 cell lysate, primary screen, small-molecule microarray, 635/667 nm fluorescence (AID 1116); settings: COS7-hLAP1 lysate binding, 635 nm fluorescence, higher = more signal
[20] = target: Alpha-bungarotoxin (Bungarus multicinctus) (UniProt P60615); test: alpha-bungarotoxin binders on microarray, profiling panel, artefact control for SMM control protein annotation, biochemical, small-molecule microarray, Alexa647 label, 635/667 nm fluorescence (AID 1117); settings: alpha-BTX-A647 binding fluorescence, higher = more signal
Sequence of Alpha-bungarotoxin (Bungarus multicinctus) (P60615 whole entry, looked up): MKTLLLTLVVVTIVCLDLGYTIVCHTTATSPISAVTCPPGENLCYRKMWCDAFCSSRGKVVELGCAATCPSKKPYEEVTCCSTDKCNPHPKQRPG

Sequence of Dickkopf-related protein 1 (Homo sapiens) (O94907 whole entry, looked up): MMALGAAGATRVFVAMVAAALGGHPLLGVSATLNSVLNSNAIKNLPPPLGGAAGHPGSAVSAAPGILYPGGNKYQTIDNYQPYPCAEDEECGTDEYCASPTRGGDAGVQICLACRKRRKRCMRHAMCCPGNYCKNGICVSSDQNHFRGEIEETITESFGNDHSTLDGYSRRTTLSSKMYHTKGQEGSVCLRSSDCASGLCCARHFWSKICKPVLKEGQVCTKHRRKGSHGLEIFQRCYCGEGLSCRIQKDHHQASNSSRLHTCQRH
Sequence of Epidermal growth factor receptor (Homo sapiens) (P00533 whole entry, looked up): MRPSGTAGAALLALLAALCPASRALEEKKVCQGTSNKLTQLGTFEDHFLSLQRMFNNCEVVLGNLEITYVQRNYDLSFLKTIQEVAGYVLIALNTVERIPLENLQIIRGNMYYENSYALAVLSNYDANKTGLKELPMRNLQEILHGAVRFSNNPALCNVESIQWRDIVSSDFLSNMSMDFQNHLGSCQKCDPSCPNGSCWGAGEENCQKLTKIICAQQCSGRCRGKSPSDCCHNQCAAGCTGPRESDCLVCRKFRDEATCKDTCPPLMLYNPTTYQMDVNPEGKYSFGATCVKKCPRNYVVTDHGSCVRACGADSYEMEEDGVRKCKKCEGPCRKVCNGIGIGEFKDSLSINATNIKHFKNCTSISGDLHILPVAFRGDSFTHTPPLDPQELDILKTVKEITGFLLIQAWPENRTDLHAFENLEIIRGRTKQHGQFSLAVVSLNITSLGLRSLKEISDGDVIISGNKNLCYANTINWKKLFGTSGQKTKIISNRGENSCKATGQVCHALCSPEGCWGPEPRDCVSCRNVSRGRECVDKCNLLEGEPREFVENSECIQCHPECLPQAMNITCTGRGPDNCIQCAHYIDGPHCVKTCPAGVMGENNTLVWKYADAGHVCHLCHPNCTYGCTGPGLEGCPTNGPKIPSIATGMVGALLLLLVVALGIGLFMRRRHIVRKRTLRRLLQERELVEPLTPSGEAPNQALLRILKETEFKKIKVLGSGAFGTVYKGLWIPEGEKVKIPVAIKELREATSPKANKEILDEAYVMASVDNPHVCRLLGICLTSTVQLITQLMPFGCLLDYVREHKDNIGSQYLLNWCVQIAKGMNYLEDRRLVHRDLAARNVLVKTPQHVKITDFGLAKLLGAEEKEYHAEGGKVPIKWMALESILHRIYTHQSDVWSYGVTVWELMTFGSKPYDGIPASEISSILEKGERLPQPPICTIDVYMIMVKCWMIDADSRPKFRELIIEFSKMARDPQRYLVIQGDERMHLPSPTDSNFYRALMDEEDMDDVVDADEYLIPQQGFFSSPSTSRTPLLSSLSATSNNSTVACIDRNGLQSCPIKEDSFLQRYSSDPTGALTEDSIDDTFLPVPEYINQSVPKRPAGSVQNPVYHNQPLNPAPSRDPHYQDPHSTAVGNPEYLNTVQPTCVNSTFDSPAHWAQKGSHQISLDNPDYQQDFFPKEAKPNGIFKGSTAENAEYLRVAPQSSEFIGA
Sequence of Torsin-1A-interacting protein 1 (Homo sapiens) (Q5JTV8 whole entry, looked up): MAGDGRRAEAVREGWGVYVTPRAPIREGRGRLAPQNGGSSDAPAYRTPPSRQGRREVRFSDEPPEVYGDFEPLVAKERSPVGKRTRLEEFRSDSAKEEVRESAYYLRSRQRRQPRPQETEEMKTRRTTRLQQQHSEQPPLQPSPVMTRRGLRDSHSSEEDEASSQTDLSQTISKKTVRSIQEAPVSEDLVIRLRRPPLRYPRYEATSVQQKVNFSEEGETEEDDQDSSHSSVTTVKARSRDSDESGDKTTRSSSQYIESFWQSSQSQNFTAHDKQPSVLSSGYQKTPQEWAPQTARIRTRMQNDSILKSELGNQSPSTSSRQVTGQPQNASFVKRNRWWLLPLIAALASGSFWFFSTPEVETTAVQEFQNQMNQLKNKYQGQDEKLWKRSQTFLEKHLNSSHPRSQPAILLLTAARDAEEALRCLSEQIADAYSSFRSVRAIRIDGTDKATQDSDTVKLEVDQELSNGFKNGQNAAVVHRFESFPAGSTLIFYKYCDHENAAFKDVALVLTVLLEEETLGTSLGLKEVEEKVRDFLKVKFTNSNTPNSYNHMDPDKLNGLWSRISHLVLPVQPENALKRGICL
Sequence of Left-right determination factor 2 (Homo sapiens) (O00292 whole entry, looked up): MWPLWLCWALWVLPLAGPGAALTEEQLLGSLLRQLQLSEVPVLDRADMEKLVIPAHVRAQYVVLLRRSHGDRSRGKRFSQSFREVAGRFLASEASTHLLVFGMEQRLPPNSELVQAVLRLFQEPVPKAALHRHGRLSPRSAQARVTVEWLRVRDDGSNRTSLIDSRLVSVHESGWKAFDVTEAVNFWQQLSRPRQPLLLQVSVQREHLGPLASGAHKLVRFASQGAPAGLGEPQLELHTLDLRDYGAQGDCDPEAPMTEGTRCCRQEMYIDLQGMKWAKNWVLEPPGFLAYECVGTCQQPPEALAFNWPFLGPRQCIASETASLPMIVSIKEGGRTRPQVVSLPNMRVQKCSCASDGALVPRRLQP
Sequence of Follistatin-related protein 3 (Homo sapiens) (O95633 whole entry, looked up): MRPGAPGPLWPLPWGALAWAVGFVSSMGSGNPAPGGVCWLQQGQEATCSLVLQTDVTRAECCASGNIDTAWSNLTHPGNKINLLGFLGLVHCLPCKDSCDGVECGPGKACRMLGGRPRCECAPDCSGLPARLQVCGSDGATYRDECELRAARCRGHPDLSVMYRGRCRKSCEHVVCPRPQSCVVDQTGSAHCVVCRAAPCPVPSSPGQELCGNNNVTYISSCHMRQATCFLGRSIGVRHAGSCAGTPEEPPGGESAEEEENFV
Sequence of Fibroblast growth factor 10 (Homo sapiens) (O15520 whole entry, looked up): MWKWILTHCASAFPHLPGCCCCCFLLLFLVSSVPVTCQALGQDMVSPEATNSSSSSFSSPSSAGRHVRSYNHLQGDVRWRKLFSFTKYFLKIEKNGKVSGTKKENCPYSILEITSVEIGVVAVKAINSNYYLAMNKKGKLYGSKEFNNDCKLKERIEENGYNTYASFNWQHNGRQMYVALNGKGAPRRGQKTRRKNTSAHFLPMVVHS

| Compound | composite z-score [1] | composite z-score [2] | composite z-score [3] | z-score [4] | composite z-score [5] | composite z-score [6] | composite z-score [7] | composite z-score [8] | composite z-score [9] | composite z-score [10] | composite z-score [11] | z-score [12] | composite z-score [13] | composite z-score [14] | composite z-score [15] | composite z-score [16] | composite z-score [17] | composite z-score [18] | composite z-score [19] | composite z-score [20] |
| --- | --- | --- | --- | --- | --- | --- | --- | --- | --- | --- | --- | --- | --- | --- | --- | --- | --- | --- | --- | --- |
| OCc1ccc(C2=CC(C3CC3)N(Cc3sc4ccccc4c3Cl)CC2)cc1 (stereo not given) | 1 | 0.0931 | 0.274 | -0.747 (inactive) | 0.458 | 0.979 | 0.417 | 0.48 | 0.8 | 1.04 | 0.794 | -1.68 | 0.401 | 0.0976 | -0.481 | -0.103 | -0.0146 | -0.0662 | 0.781 | 1.44 |
| COC(=O)[C@H]1[C@@H](O)[C@@]2(O)c3c(OC)cc(OC)cc3O[C@@]2(c2ccc(OC)cc2)[C@@H]1c1ccccc1 | 0.373 | -0.193 | -0.482 | -1.89 (inactive) | 0.384 | 0.586 | 0.628 | 0.554 | 0.962 | 0.0587 | 0.828 | 1.91 | 0.473 | 0.371 | -0.402 | -0.0606 | 0.0684 | 0.117 | 0.537 | 0.611 |
| CCCc1cc2c(n1Cc1ccc(C)cc1)C(C)C1CN(C(=O)c3ccccc3)C(C)(C(=O)OC)C21 (stereo not given) | -0.232 | 1.69 | 1.46 | -3.92 (inactive) | 1.15 | 0.0952 | 0.234 | 1.12 | -0.0627 | 1.28 | 0.294 | -1.33 | -0.472 | 2.63 | 1.31 | 0.417 | 0.769 | 1 | 2.25 | 1.9 |
| COC(=O)[C@H]1C(=O)c2ccccc2O[C@@](C(=O)OC)(c2ccccc2)[C@@H]1c1ccccc1 | 0.118 | -0.246 | -0.354 | -0.959 (inactive) | 0.232 | -0.831 | 0.0442 | -0.27 | 0.435 | 0.315 | -0.853 | -0.424 | 0.104 | -0.558 | -0.268 | -0.0519 | -0.352 | -0.367 | -0.271 | -0.579 |
| CN1CCC(c2ccc(CO)cc2)=CC1c1cccs1 (stereo not given) | 0.0161 | -0.367 | -0.17 | -0.0418 (inactive) | -0.474 | -0.323 | 0.0626 | 0.152 | 1.55 | 0.917 | -0.895 | 1.05 | -0.0469 | -0.0348 | -0.556 | -0.0685 | -0.0769 | -0.216 | 0.238 | 0.945 |
| CN1CCc2nc(CO)c(CO)cc2C1 | -0.0844 | 0.0703 | -0.445 | 0.261 (inactive) | 0.297 | 0.702 | 0.514 | 0.51 | 0.323 | -0.0175 | 0.22 | -0.365 | 0.357 | -0.192 | -0.657 | -0.117 | -0.138 | -0.104 | -0.115 | -0.0299 |
| CCCc1cc2c(n1CCO)C(C)C1CN(C(=O)c3ccccc3)C(C)(C(=O)OC)C21 (stereo not given) | 0.677 | 1.76 | 1.57 | -1.08 (inactive) | 0.0807 | -0.181 | -0.362 | 0.0815 | -0.369 | 1.24 | -0.202 | -1.27 | -0.258 | 2.45 | 1.06 | 0.353 | 0.0545 | 1.85 | 2.26 | 2.61 |
| C=C(CC1(CNP(=O)(c2ccccc2)c2ccccc2)CC1)c1ccccc1 | 1.34 | 0.19 | 0.752 | -0.937 (inactive) | 0.213 | -0.383 | 0.187 | -0.77 | -0.542 | 1.16 | -0.872 | -1 | 0.165 | 1.22 | 0.442 | 0.0597 | -0.273 | 1.01 | 0.836 | -0.108 |
| c1ccc(-c2cc3c(nc2-c2ccccc2)CCNC3)cc1 | 0.035 | -0.193 | -0.165 | -0.326 (inactive) | -0.757 | -0.598 | -0.0212 | -0.419 | -0.419 | 1.09 | -0.903 | -1.32 | 0.0196 | -0.198 | -0.0533 | -0.184 | -0.0626 | 0.0459 | -0.19 | 0.913 |
| CCOC(=O)[C@H]1CC=C2C(=O)Oc3ccc(Br)cc3[C@@H]21 | 1.07 | -0.0951 | 0.667 | 0.123 (inactive) | -0.79 | 0.254 | -1.34 | -1.51 | -1.48 | -1.85 | 0.891 | -3.69 | -1.91 | 1.27 | 0.0172 | -0.0118 | 0.151 | 0.884 | 0.501 | 1.65 |
| OCc1ccc(C2=CC(c3cccs3)N(Cc3cccc(OC(F)(F)F)c3)CC2)cc1 (stereo not given) | 0.916 | -0.236 | -0.0613 | -1.18 (inactive) | -0.0615 | -0.123 | -0.0657 | 0.107 | 0.0824 | 1.18 | -0.307 | -1.07 | 0.198 | -0.573 | -0.411 | -0.091 | -0.138 | -0.244 | 0.221 | 0.934 |
| CCCc1cc2c(n1Cc1cccc(Cl)c1)C(C)C1CN(C(=O)c3ccccc3)C(C)(C(=O)OC)C21 (stereo not given) | 0.922 | 1.37 | 1.54 | -3.44 (inactive) | 0.368 | 0.146 | -0.458 | -0.0989 | -1.61 | 1.24 | 0.226 | -2.24 | -0.587 | 2.18 | 1.37 | -0.0445 | 0.261 | 1.71 | 2.22 | 0.818 |
| COC(=O)NCC=Cc1nc(CCC=CC(=O)O[C@H]2CC3CC(=O)O[C@@H](C=CCC(C)C)C[C@@H]4CC[C@H](C)[C@@H](C[C@@H](OC)C[C@H](C2)O3)O4)co1 | -0.466 | -0.445 | -0.42 | 0.659 (inactive) | -0.512 | -1.21 | -0.633 | -0.65 | -0.447 | 0.846 | -1.78 | -3.46 | -0.107 | -0.421 | -0.409 | -0.179 | -0.345 | -0.0784 | 0.231 | -0.684 |
| CN1CCC(c2ccc(CO)cc2)=CC1C1CC1 (stereo not given) | 0.262 | -0.368 | -0.49 | 0.596 (inactive) | 0.179 | -0.107 | 0.388 | -0.196 | 0.429 | 0.939 | 0.0996 | -0.954 | 0.163 | -0.257 | -0.691 | -0.208 | -0.0474 | -0.198 | -0.0443 | 0.0005 |
| COc1cc2c(cc1O)C=[N+](C)CC2 | 0.136 | 0.148 | -0.0058 | 0.131 (inactive) | 0.668 | -0.11 | -0.414 | 0.137 | -0.14 | 1.35 | -2.1 | -0.0523 | -0.0898 | -0.683 | -0.399 | -0.15 | -0.138 | -0.436 | -0.347 | -0.596 |
| C[C@@H]1OC=C2[C@@H](O)[C@H]3O[C@H]3C(=O)[C@]23[C@H]1[C@H]1C2=C([C@@H](O)[C@H]4O[C@H]4C2=O)[C@@H]3O[C@@H]1C | -0.636 | -0.0177 | -0.572 | 0.802 (inactive) | 0.0109 | -0.349 | 0.367 | 0.22 | 0.568 | 0.503 | -2.16 | -1.29 | 0.425 | -1.11 | -0.718 | -0.224 | -0.2 | -0.244 | 0.0387 | -0.244 |

Reference: PubChem BioAssay
